We go through 2 molecules from PMC11062922 (Nature Chemical Biology, 2023).

The subject of one assay is GSPT1;GSPT2. Further details: species or system human, MV4-11 + K-562 + COLO205 + SK-N-BE2 + OVCAR-8. To be noted: read-out: apparent Kd; compound concentrations: 100 nM and 1000 nM (sheet 'Samples'), CATDS: 3.5728111751545999E-2; n = 1.
Another assay has as its system SMC4. Further details: species or system human, MV4-11 + K-562 + COLO205 + SK-N-BE2 + OVCAR-8. To be noted: read-out: apparent Kd; compound concentrations:100 nM and 1000 nM (sheet 'Samples'); n = 1.

In the case of `CCC(CC)(CC)n1cnc2c(N)ncnc21` [SKF-97620], the potency estimated from few doses with GSPT1;GSPT2 is 655 nM. `Nc1nc(-c2ccc3c(N)n[nH]c3c2)cc(N2CCCCC2)n1` [GSK2228768A]: the potency estimated from few doses with SMC4 is 2040 nM.
